For assay [1], the target named is Estrogen receptor (Homo sapiens) (UniProt P03372). Briefly: qHTS assay for small molecule antagonists of estrogen receptor alpha signaling (AID 588513; active = well fitted curve in the direction sought with a large enough effect in the signal ratio, with a control signal flat, not every such curve was filed as active; the % refers to the signal ratio; also: % is scaled to controls: 0 for no effect and ±100 for the full control effect). The gist of the method:
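Antagonist mode: inhibition of 0.5 nM 17-beta-estradiol-driven beta-lactamase reporter in HEK 293 ER-alpha-UAS-bla cells, 18 h at 37C, CCF4 readout after 2 h at RT. Normalised to estradiol and DMSO; titration fitted to Hill.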
(In general: In qHTS, concentration-response curves come from the screen itself.)

Assay [2] shares this target. As to the kind of experiment: qHTS assay for small molecule agonists of estrogen receptor alpha signaling (AID 588514; calls by dose curve;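 also: 0% = vehicle only and 100% = reference agonist; nearly all actives have a fitted effect of over 70% in size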). The gist of the method:
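Cells were plated at 5000/well, incubated 4 hrs at 37 C, dosed with compound titration series, incubated 18 hrs at 37 C, loaded with CCF4 dye for 2 hrs at RT, then fluorescence was read.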

Assay [3] addresses Glucocorticoid receptor (Homo sapiens) (UniProt P04150). Briefly: qHTS assay for small molecule agonists of glucocorticoid receptor signaling (AID 588532; active = well fitted curve in the direction sought with a large enough effect in the signal ratio, with a control signal flat; the % refers to the signal ratio;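 also: 100% = dexamethasone at 0.1 µM and 0% = DMSO only wells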). Particulars: HeLa MMTV-bla, beta-lactamase ratio, agonist, 18 h; stronger effect = higher value; percent of dexamethasone control, DMSO zero. A digest of the protocol:
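Cells were plated and rested 3-5 h at 37 C, compounds were added in titration and incubated 18 h, then CCF4 substrate was loaded for 2 h at RT before reading blue/green fluorescence. EC50 came from Hill-equation fitting.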

Assay [4] has the same target. Briefly: qHTS assay for small molecule antagonists of glucocorticoid receptor signaling (AID 588533; active = well fitted inhibition curve with a large enough effect in the signal ratio, with a control signal flat, not every such curve was filed as active; the % refers to the signal ratio;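 also: cells stimulated with 2 nM dexamethasone as agonist; % is scaled to controls: 0 for no effect and ±100 for the full control effect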). The gist of the method:
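Antagonist-mode qHTS: compound titrations added to GRE-bla HeLa cells, then dexamethasone 2 nM final; 18 h, 37 C. CCF4 FRET fluorescence normalized to dexamethasone and DMSO; IC50 from Hill fit.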

Assay [5] can be described thus: qHTS assay for small molecule antagonists of peroxisome proliferator-activated receptor delta signaling (AID 588535; active = well fitted inhibition curve with a large enough effect in the signal ratio, with a control signal flat, not every such curve was filed as active; the % refers to the signal ratio;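 as to max response: cells co-treated with a PPAR-delta agonist as stimulator during compound exposure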). Particulars: HEK293T PPARd-UAS-bla, beta-lactamase FRET ratio, 18 h; 460 nm channel. A digest of the protocol: (§1)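 Antagonist-mode beta-lactamase reporter (GeneBLAzer PPAR-delta-UAS-bla) in HEK293T cells, 2% charcoal/dextran FBS, 4000 cells/well. Compound titrations, 18 h at 37 C; CCF4 ratio read, IC50 and efficacy from Hill fits.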

Assay [6] has as its target Peroxisome proliferator-activated receptor delta (Homo sapiens) (UniProt Q03181). The description is as above. A digest of the protocol:
as §1

Assay [7] in a line: qHTS assay for small molecule agonists of retinoid X receptor alpha signaling (AID 588544; calls by dose curve;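 as to activation: 0% = DMSO basal wells and 100% = reference agonist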). As to conditions: HEK293T RXRa-UAS-bla, beta-lactamase reporter, 18 h; 530 nm emission.
The target in assay [8] is Retinoic acid receptor RXR-alpha (Homo sapiens) (UniProt P19793). The assay is described as above.
Retinoic acid receptor RXR-alpha (Homo sapiens), sequence (P19793 whole entry, looked up): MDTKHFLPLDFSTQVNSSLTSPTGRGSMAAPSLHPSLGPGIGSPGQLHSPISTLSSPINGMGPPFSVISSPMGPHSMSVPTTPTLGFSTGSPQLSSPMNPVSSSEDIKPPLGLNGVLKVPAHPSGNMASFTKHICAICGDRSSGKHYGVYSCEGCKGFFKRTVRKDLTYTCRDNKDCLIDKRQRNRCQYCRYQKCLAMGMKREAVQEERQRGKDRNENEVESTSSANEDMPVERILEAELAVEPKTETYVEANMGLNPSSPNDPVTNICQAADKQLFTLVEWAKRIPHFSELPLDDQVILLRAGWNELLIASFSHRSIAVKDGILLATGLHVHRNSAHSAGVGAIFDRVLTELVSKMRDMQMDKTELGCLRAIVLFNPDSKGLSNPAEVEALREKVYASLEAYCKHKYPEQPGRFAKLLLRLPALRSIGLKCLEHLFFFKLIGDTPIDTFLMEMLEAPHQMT
The target of assay [9] is Thyroid hormone receptor beta (Homo sapiens) (UniProt P10828). Briefly: qHTS assay for small molecule agonists of thyroid hormone receptor beta signaling (AID 588545; calls by dose curve). A digest of the protocol: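 Agonist-mode beta-lactamase reporter assay, HEK 293 cells, 2% charcoal/dextran FBS; cells plated 4 hrs, compound 18 hrs at 37 C, CCF4 2 hrs RT. Normalized to 10 nM T3 (100%) and DMSO (0%); Hill fit gives EC50, efficacy.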
Thyroid hormone receptor beta (Homo sapiens), sequence (P10828 whole entry, looked up): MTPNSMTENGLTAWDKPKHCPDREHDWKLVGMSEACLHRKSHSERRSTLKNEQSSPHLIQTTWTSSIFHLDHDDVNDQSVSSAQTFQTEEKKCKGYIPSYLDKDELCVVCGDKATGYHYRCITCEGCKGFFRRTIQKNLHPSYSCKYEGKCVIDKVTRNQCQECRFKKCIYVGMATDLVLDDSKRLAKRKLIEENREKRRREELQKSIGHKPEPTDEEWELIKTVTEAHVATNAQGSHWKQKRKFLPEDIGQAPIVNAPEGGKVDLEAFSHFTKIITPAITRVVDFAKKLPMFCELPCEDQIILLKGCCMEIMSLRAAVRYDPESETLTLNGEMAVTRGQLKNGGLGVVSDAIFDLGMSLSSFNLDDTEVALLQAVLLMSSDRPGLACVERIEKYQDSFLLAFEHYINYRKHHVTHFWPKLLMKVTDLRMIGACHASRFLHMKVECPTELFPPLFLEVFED

Assay [10] is described as follows: qHTS assay for small molecule antagonists of retinoid X receptor alpha signaling (AID 588546; active = well fitted inhibition curve with a large enough effect in the signal ratio, with a control signal flat, not every such curve was filed as active; the % refers to the signal ratio;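 also: cells stimulated with 9-cis-retinoic acid as agonist; % is scaled to controls: 0 for no effect and ±100 for the full control effect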). Particulars: HEK293T RXRa-UAS-bla, beta-lactamase ratio, antagonist mode; measured here: W530 green channel, cytotoxicity proxy. A digest of the protocol: (§2)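 Beta-lactamase reporter inhibition, read as CCF4 fluorescence ratio (ex 405, em 460/530 nm) after 2 h at RT. HEK293T UAS-bla cells, 2500/well, were stimulated with 9-cis-RA at 500 or 100 nM final alongside test compound for 18 h at 37 C.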

The target of assay [11] is Retinoic acid receptor RXR-alpha (Homo sapiens) (UniProt P19793). The assay is described as above. Particulars: HEK293T RXRa-UAS-bla, beta-lactamase ratio, antagonist mode. The gist of the method:
as §2

The nature of assay [12]: qHTS assay for small molecule activators of the nuclear factor-kappa B (NF-kB) signaling pathway (AID 651749; active = well fitted activation curve with a large enough effect in the signal ratio; the % refers to the signal ratio; also: series mostly up to about 77 µM; % of control where 0% means no effect). Particulars: NF-kB-bla ME-180 cells, beta-lactamase FRET ratio, 16 h; activation: stronger effect = higher value. The gist of the method:
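NF-kB-bla ME-180 cells carrying a beta-lactamase reporter under an NF-kB response element, 2,000 cells/well, exposed to compound for 16 hr at 37C; FRET-based beta-lactamase fluorescence read-out of pathway activation.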

Assay [13] is described as follows: qHTS assay for environmental chemicals that activate the Aryl hydrocarbon Receptor (AhR) signaling pathway (AID 651777). Also: % of control where 0% means no effect; nearly all actives have a fitted effect of over 15% in size. As to conditions: 1A2-DRE human hepatoma cells, luciferase, 24 h; activation: stronger effect = higher value. The gist of the method: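 Luminescence read-out: One-Glo added for 30 min at RT after 24 hr compound treatment (37 C, 5% CO2) of human hepatoma cells expressing a DRE/CYP1A2 promoter–luciferase reporter; increased signal indicates AhR activation.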

The target of assay [14] is Peroxisome proliferator-activated receptor alpha (Homo sapiens) (UniProt Q07869). As to the kind of experiment: qHTS assay for small molecule agonists of the peroxisome proliferator-activated receptor alpha (PPARalpha) signaling pathway (AID 651778). Also: % of control where 0% means no effect. Particulars: PathHunter PPARalpha complementation, chemiluminescence, 6 h; max response: stronger effect = higher value. The gist of the method:
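Enzyme-fragment complementation assay in which ligand-bound PPARalpha translocates and forms an active enzyme that generates chemiluminescence. Cells were plated overnight, exposed to compound for 6 hr at 37 C, and then given detection reagent for 60 min at room temperature.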

Assay [15] can be described thus: qHTS assay for small molecule agonists of the antioxidant response element (ARE) signaling pathway measured by Nrf2-dependant transcriptional activity - cell viability counter screen (AID 720653; active = well fitted curve in the direction sought with a large enough effect in the repeat runs; an effect the other way counts as inactive or inconclusive; also: % is scaled to controls: 0 for no effect and ±100 for the full control effect). Particulars: ARE-bla HepG2 viability, CellTiter-Glo ATP luminescence, 16 h; max response: stronger effect = lower value. A digest of the protocol: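 ARE-bla HepG2 cells treated with compounds for 16 h at 37C; this counter screen measures viability as intracellular ATP by CellTiter-Glo luminescence after 30 min at room temperature.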

Assay [16] in a line: qHTS assay for cell viability of HEK293 cells (AID 743288). Also: % is scaled to controls: 0 for no effect and ±100 for the full control effect; nearly all actives have a fitted effect of over 50% in size. As to conditions: ATP luminescence (CellTiter-Glo), 18 h; max response: stronger effect = lower value. The gist of the method: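 Total intracellular ATP, measured with a luciferase-coupled reagent, indicates the number of viable HEK293 cells. Exposure to test chemicals lasts 18 h at 37 C in 1,536-well format at 2,000 cells/well.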

Assay [17] is described as follows: qHTS assay for cell viability of the p53RE-bla HCT-116 cell line (AID 743292). Also: % is scaled to controls: 0 for no effect and ±100 for the full control effect; nearly all actives have a fitted effect of over 55% in size. The gist of the method: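 Luminescent ATP quantitation (CellTiter-Glo) served as the viability read-out; reagent was added after 16 h compound exposure at 37 C and read after 30 min at room temperature. Cells: p53RE-bla HCT-116, 4,000 per well.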
Assay [18] addresses Nuclear receptor subfamily 1 group I member 2 (Rattus norvegicus) (UniProt Q9R1A7). As to the kind of experiment: qHTS assay for small molecule activators of the rat pregnane X receptor (rPXR) signaling pathway (AID 651751; call rule not given here; also: 0% is about no effect). Particulars: rPXR reporter cells, luciferase (One-Glo), 24 h.
Assay [19] in a line: qHTS assay for small molecule activators of the human pregnane X receptor (PXR) signaling pathway (AID 720659; call rule not given here; also: 0% is about no effect).
Assay [20] is described as follows: qHTS assay for small molecule agonists of the antioxidant response element (ARE) signaling pathway measured by Nrf2-dependant transcriptional activity (AID 720636; active = well fitted curve in the direction sought with a large enough effect in the repeat runs; an effect the other way counts as inactive or inconclusive;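 also: HepG2 cells with an ARE-driven luciferase reporter; % of control where 0% means no effect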). A digest of the protocol:
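HepG2 ARE-luc reporter line, 1% dialyzed FBS; 6 hr attachment at 37 C, compound pinned in, 16 hr at 37 C/5% CO2; ONE-Glo, 30 min RT, luminescence read.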

Molecules are shown by their SMILES. Results filed as inconclusive are left out. Calls of active or inactive are those of the source. Unless noted, calls follow the shape of the dose curve; as a rule, active = well fitted curve in the direction sought with a large enough effect; inconclusive = small, poorly fitted or top-dose-only effect, or another doubt; inactive = no such curve, though single readings can be large; an effect the other way counts as inactive or inconclusive.

Nuclear receptor subfamily 1 group I member 2 (Rattus norvegicus), sequence (Q9R1A7 whole entry, looked up): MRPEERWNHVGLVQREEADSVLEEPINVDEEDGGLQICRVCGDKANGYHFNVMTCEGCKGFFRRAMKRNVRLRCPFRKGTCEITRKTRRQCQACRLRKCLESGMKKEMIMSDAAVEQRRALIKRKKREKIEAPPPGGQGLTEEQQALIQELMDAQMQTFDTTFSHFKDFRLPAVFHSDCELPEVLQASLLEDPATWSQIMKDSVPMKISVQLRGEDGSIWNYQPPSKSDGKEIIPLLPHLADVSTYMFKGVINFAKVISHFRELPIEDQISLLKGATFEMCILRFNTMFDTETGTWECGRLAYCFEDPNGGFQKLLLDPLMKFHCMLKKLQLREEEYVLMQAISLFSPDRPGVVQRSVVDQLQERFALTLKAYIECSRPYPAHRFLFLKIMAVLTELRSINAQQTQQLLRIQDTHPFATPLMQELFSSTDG
Glucocorticoid receptor (Homo sapiens), sequence (P04150 whole entry, looked up): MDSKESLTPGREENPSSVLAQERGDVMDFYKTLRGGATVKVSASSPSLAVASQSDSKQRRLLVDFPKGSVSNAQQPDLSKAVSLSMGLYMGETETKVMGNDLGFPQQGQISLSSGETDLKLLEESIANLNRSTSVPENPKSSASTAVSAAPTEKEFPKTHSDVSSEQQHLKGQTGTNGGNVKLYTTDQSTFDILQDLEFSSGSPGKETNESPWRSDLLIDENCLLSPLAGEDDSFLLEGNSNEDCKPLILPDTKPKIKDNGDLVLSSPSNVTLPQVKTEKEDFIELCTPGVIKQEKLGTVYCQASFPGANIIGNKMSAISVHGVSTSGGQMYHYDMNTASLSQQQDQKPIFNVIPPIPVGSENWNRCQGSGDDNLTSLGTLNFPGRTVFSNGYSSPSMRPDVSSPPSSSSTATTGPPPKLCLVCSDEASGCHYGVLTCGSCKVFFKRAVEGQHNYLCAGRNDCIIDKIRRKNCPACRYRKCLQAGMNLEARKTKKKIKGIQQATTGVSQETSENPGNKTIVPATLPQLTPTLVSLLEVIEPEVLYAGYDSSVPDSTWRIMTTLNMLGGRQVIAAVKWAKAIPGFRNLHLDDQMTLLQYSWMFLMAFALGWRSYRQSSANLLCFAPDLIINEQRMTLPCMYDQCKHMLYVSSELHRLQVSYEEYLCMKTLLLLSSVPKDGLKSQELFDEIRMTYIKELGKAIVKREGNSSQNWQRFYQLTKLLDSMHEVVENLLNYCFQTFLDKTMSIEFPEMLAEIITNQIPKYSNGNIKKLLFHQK
Peroxisome proliferator-activated receptor alpha (Homo sapiens), sequence (Q07869 whole entry, looked up, the tested form may be a part): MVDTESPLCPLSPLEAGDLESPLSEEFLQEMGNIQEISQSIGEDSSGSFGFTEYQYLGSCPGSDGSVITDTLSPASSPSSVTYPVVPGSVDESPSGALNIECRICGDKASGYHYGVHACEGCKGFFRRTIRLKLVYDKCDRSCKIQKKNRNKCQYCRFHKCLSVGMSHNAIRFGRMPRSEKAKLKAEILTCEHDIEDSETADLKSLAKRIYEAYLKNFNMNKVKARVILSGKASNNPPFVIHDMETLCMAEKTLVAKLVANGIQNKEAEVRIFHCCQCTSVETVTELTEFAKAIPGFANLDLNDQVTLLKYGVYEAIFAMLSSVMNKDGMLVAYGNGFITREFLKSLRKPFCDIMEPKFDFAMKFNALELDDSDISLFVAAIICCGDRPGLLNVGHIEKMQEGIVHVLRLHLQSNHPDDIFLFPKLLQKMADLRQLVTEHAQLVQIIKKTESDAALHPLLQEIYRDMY
Estrogen receptor (Homo sapiens), sequence (P03372 whole entry, looked up): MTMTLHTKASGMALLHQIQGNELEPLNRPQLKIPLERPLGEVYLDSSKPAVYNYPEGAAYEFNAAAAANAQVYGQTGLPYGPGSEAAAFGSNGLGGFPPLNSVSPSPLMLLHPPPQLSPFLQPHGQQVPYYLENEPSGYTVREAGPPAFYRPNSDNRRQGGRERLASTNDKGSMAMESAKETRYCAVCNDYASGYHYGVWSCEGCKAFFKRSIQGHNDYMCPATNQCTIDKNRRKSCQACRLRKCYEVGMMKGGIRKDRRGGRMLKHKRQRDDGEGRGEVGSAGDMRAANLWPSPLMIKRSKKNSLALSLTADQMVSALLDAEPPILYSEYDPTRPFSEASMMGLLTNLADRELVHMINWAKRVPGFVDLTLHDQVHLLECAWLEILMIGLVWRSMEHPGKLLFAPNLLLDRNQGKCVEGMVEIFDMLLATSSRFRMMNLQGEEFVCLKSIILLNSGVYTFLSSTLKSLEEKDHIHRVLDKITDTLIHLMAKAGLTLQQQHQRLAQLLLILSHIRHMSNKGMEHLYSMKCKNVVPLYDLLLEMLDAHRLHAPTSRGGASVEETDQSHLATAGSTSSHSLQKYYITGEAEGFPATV
Peroxisome proliferator-activated receptor delta (Homo sapiens), sequence (Q03181 whole entry, looked up): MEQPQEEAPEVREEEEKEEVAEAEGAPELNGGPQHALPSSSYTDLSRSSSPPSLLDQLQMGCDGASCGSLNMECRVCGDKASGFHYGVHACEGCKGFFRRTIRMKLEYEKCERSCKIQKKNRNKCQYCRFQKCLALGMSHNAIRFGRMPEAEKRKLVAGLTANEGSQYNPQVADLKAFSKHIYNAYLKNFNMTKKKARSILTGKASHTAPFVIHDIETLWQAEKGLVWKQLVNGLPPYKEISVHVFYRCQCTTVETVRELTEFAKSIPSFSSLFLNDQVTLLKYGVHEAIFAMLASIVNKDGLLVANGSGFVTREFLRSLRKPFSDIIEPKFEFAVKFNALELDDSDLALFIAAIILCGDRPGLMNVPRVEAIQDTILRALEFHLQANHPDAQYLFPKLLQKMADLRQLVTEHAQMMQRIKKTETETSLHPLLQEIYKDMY

Regarding `O=[N+]([O-])c1ccc2c(c1)Cc1ccccc1-2`, the Potency entry in assay [1], in [2], in assay [4], in assay [6], in assay [8] and in [9] was “inactive” throughout. In addition, the Potency result in [17] was “inactive”. Besides, the activation is -0.149% (inactive) in assay [3], -1.58% (inactive) in assay [12] and 0.842% (inactive) in assay [13]. Moreover, the max response in [5] is 11.1%; in assay [7], -11.5%; in assay [10] it was -2.02%; in assay [11], -11.9% (inactive); in [14], -0.719% (inactive); in [15] it was -13.8% (inactive). Moreover, the max response in [16] is -16.4% (inactive); in [18], 5.85% (inactive). The call in assay [19] was inactive.
Consider `CCCC/C=C/CCCCO`, for which the Potency entry in [1], in [2], in assay [4], in assay [8], in assay [9] and in [20] was “inactive” in each case. Also, the Potency result in assay [17] is “inactive”. The activation in assay [3] is -4.1% (inactive); in assay [13], -0.731% (inactive). In addition, the max response was -14.6% in [7]; -7.43% in [10]; -16.5% (inactive) in [11]; -1.7% (inactive) in assay [14]; 0.665% (inactive) in [15]; -2.13% (inactive) in assay [18]. In [19], the result was inactive.
Regarding `CCCCCCCCCCCCCO`, the Potency result in assay [1], in assay [2], in assay [4], in assay [6], in assay [8] and in [9] was “inactive” in each case. Further, the Potency entry in assay [17] was “inactive”. The results for the activation in assay [3] and in [13] were 0.908% (inactive) and 0.322% (inactive), respectively. Besides, the max response in [5] was 18.2%; in [7], -5.38%; in assay [10], -5.73%; in [11] it was 3.57% (inactive); in assay [14], 1.19% (inactive); in assay [15], -9.94% (inactive). The max response is -5.94% (inactive) in [16] and 1.91% (inactive) in [18]. In addition, the result in assay [19] was inactive.
For `CC(C)O.CC(C)O.CC(C)O.CC(C)O.[Ti]`, the Potency entry in assay [1], in assay [2], in assay [6], in [8], in assay [9] and in assay [20] was “inactive” each time. Further, in assay [17], the Potency entry was “inactive”. Further, the max response in [5] was -8.01%; in [7] it was -22.2%; in [10], -4.69%; in assay [11], 1.54% (inactive); in assay [14], -0.904% (inactive); in [15] it was -1.55% (inactive). In addition, the values for the max response in assay [16] and in [18] were -10.9% (inactive) and -0.917% (inactive), respectively. Moreover, the activation is -1.08% (inactive) in assay [12] and 0.139% (inactive) in assay [13]. Besides, the call in assay [19] was inactive.
`c1ccc2c(c1)Cc1ccccc1-2`: the Potency entry in assay [1], in assay [2], in [4], in assay [8], in [9] and in assay [20] was “inactive” in each case. The Potency entry in assay [17] was “inactive”. Also, the max response was -12.1% in assay [7]; -16.6% in assay [10]; -2.65% (inactive) in assay [11]; -0.262% (inactive) in [14]; -7.29% (inactive) in assay [15]; -4.41% (inactive) in assay [16]. Besides, the max response in assay [18] is -3.34% (inactive). Moreover, the activation in [12] was -1.09% (inactive); in [13] it was 1.34% (inactive). In addition, in assay [19], the molecule was called inactive.
`CC(C)OB(OC(C)C)OC(C)C`: the Potency entry in [1], in assay [2], in assay [4], in assay [8], in assay [20] and in assay [17] was “inactive” in each case. In addition, the max response in assay [7] is -15.5%; in assay [10], -7.32%; in assay [11] it was 0.387% (inactive); in assay [14], -0.0686% (inactive); in assay [15], -7.65% (inactive); in assay [16], -7.12% (inactive). Also, the max response in assay [18] was 0.348% (inactive). The figures for the activation in [12] and in assay [13] were 1.02% (inactive) and 9.09% (inactive), respectively. Further, in [19], the outcome was inactive.
